ChEMBL document CHEMBL3433997, “St. Jude Leishmania screening dataset” (2016)

These compounds were tested against Solute carrier family 2, facilitated glucose transporter member 1 (Homo sapiens) (UniProt P11166) (assay: ST_JUDE_LEISH: Cytotoxicity at 2uM final concentration against transgenic Leishmania Mexicana promastigotes LmGLUT1 that are glucose transport deficient and complemented with the human glucose transporter GLUT1. Activity is measured by DNA content using SYBR green in vitro).
Solute carrier family 2, facilitated glucose transporter member 1 (Homo sapiens), sequence (P11166 whole entry): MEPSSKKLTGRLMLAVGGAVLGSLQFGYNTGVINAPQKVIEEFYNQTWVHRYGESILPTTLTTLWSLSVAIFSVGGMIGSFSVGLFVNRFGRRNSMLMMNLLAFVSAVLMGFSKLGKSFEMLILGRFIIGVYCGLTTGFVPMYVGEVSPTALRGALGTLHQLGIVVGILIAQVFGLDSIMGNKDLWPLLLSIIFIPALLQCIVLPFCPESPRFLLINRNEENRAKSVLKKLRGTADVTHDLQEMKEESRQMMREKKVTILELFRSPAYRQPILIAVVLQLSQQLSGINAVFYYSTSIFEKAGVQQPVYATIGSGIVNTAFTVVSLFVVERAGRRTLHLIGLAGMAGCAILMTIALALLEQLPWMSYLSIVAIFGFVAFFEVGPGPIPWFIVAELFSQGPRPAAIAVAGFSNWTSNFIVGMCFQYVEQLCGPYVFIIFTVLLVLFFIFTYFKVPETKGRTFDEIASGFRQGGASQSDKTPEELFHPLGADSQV
Type: functional
`O=C(/C=C/c1ccc(Cl)c(Cl)c1)NCCCCCN1CCC(NC(=O)Nc2ccc(F)c(Cl)c2)CC1` gave an inhibition of 3.93%.
Work on `CCCCCCSc1nnc(COc2cccc3ccccc23)n1-c1ccc(OC)cc1` yielded an inhibition of 11%.
`CN1CCN(c2cc3c(cc2Cl)CCN3C(=O)Cc2ccc(Cl)c(NC(=O)Nc3cccc([N+](=O)[O-])c3)c2)CC1` showed an inhibition of -0.26%.
`CCOC(=O)/C(=N\OC(C(=O)OC(C)(C)C)c1ccccc1)c1csc(NC(c2ccccc2)(c2ccccc2)c2ccccc2)n1` (centres undefined) showed an inhibition of 0.73%.
For `Cc1sc2ccc(Cl)cc2c1S(=O)(=O)Nc1ccc2nccc(N3CC(C)NC(C)C3)c2c1` (centres undefined), the inhibition was 3.66%.
With `CCCC(C)Nc1nc(C)cc(N[C@@H](Cc2ccccc2)C(=O)NCCc2ccccc2)n1` (some centres undefined) the inhibition was 2.61%.
Work on `c1nc2nc3c(c(Nc4ccc5c(c4)CCC5)n2n1)CCC3` yielded an inhibition of 3.23%.
`COc1ccc(C2CCC(NCCCCNC(=O)c3ccc(NC(=O)c4ccc(Cl)cc4)cc3)CC2)cc1` (centres undefined) was tested, and the inhibition was 1.37%.
Work on `CN1CCCC(CN2CCN(Cc3cccc(-c4ccc(-c5nc6cc(C(F)(F)F)ccc6[nH]5)cc4)c3)CC2)C1` (centres undefined) yielded an inhibition of 1.06%.
`COc1ccc(NC(=O)NC2CCN(CCCCCNC(=O)/C=C/c3ccc(Cl)c(Cl)c3)CC2)cc1` was tested, and the inhibition was -1.04%.
In the case of `COc1cc(/C=C/C(=O)NC2CCC(N3CCC(c4ccccc4C)CC3)CC2)cc(OC)c1` (centres undefined), the inhibition was -0.75%.
`Nc1nccc2ccc(-c3ccc(NC(=O)Nc4cc(C(F)(F)F)ccc4F)cc3)cc12` gave an inhibition of 0.91%.
Work on `Cc1ccc(CCC(C)NCC(O)c2cccc(Cl)c2)cc1` (centres undefined) yielded an inhibition of 12.8%.
For `COc1ccc(CNc2nccc3ccc(-c4ccc5nccn5c4)cc23)cc1`, the inhibition was 1.79%.
For `COc1ccc(NC(=O)c2ccc(-c3nc(-c4ccccc4)cs3)cc2)cc1N1CCN(C)CC1`, the inhibition was 9.73%.
For `CCCc1cc(N2CCC(N(CC)CC)C2)nc(Nc2ccc(OC)cc2)n1` (centres undefined), the inhibition was 3.16%.
`O=C(NCCN1CCCC1)c1ccc(-c2ccc(-c3nc4ccccc4[nH]3)s2)cc1` gave an inhibition of 0.96%.
Work on `COc1ccc(NC(=O)[C@H](Cc2ccccc2)Nc2cc(C)nc(NCCc3ccccn3)n2)cc1` yielded an inhibition of 4.73%.
`CCC(C)(C)c1ccc(OCC(O)CN2CCCCC2)c(C(C)(C)CC)c1` (centres undefined) gave an inhibition of 14.6%.
`CN(C)c1ccc(C2c3[nH]cnc3CCN2C(=O)Nc2cccc([N+](=O)[O-])c2)cc1` (centres undefined) gave an inhibition of 7.55%.
With `Cc1cccc(Nc2nc(NCCCCN)nc3cc[nH]c(=O)c23)c1` the inhibition was 6.92%.
`CN1CCN(c2ccnc3ccc(NC(=O)Nc4ccc(-c5ccncc5)c5ccccc45)cc23)CC1` gave an inhibition of 3.36%.
Work on `CCCN(Cc1ccc(C)cc1)Cc1cc(=O)c2cc(Cl)ccc2[nH]1` yielded an inhibition of 9.14%.
With `CCCc1ccc(NC(=O)c2ccc(CN3CCCN(CC4CCCCC4)CC3)cc2)cc1` the inhibition was 2.9%.
